aSyn 5UTR act = Activators working through SNCA 5'UTR binding (MLPCN). alpha-synuclein 5'UTR reporter, activators screen. AID 1814. activity score, % (tested at 7.5 µM), hits read low. hit rate 7.1% among 300,000; in the data active means activity score below about -60%
* marks the source's active call; other numbers are inactive results. Not all results are given here.

`Cc1cccc(CSc2nnc(-c3ccco3)n2C)c1` gave aSyn 5UTR act -70*.
For COc1ccc(Cn2c(SCc3ccccc3C)nc3cc(OC)c(OC)cc3c2=N)cc1 the results were aSyn 5UTR act 93.
For Cc1ccc(C(=O)Nc2cccc(C(=O)NCc3ccco3)c2)cc1 the results were aSyn 5UTR act -72*.
Screening O=C(Nc1ccc(N2CCCC2)c(Cl)c1)c1cccnc1 returned aSyn 5UTR act -112*.
For O=C(Nc1cccc(C(F)(F)F)c1)c1cnc2n(c1=O)CCS2 the results were aSyn 5UTR act -108*.
For COC(=O)c1sccc1NC(=O)/C=C/c1ccc(Cl)cc1 the results were aSyn 5UTR act -197*.
For Clc1ccccc1OCCn1nnc2ccccc21 the results were aSyn 5UTR act -169*.
CCOC(=O)C1CCN(Cc2c(O)ccc3ccccc23)CC1 was read as aSyn 5UTR act -108*.
For Cc1ccc(O)c(NC(=O)c2cc([N+](=O)[O-])ccc2Cl)c1 the results were aSyn 5UTR act -62*.
Cc1nc(NC(=O)c2ccccc2)sc1-c1csc(Nc2cccc(F)c2)n1 was read as aSyn 5UTR act -81*.
Screening Cc1c(C(=O)Nc2ccccc2)cnn1-c1ccccc1 returned aSyn 5UTR act -68*.
For CC(=O)OCC1OC(n2cc(F)c(=O)[nH]c2=O)C(OC(C)=O)C1OC(C)=O (stereo unspecified) the results were aSyn 5UTR act -181*.
Screening CCOc1ccc(OCc2ccc(C(=O)NCc3ccncc3)o2)cc1 returned aSyn 5UTR act -67*.
For COc1ccc(-c2nc3cc(C)ccn3c2NCc2ccc3c(c2)OCO3)cc1 the results were aSyn 5UTR act -112*.
`Nc1nc2ccc(NC(=O)c3ccco3)cc2s1` gave aSyn 5UTR act -116*.
Cc1ccc(CNc2ccc3c(c2)OCO3)c(C)c1 was read as aSyn 5UTR act -98*.
For Clc1ccc2c(c1)[C@H]1OCC[C@H]1[C@@H](c1ccco1)N2 the results were aSyn 5UTR act -168*.
COC(=O)Cn1ncn2c(cc3oc(C)cc32)c1=O was read as aSyn 5UTR act -118*.
For O=C(Nc1cccc2cccnc12)c1ccc(Cl)cc1 the results were aSyn 5UTR act -76*.
For CCOC(=O)/C(C#N)=C/N=c1ccc(C)cn1C the results were aSyn 5UTR act -88*.
`CC(=O)Nc1ccc(Oc2nc(-c3ccccn3)nc3ccccc23)cc1` gave aSyn 5UTR act -115*.
For Cc1ccc(C(=O)N2C(CC(=O)Nc3ccc(Cl)cc3)C(=O)NC3CCCCC32)cc1 (stereo unspecified) the results were aSyn 5UTR act -72*.
Screening O=C1NCCC/C1=N/Nc1cc(F)ccc1F returned aSyn 5UTR act -113*.
`CN(C)c1ccc(/C=C/c2nnnn2-c2ccccc2)cc1` gave aSyn 5UTR act -157*.
Sc1oc(-c2ccccc2)cc1C=Nc1ccccc1 was read as aSyn 5UTR act -117*.
Screening Nc1nnnn1/N=C/C(Br)=C/c1ccccc1 returned aSyn 5UTR act -251*.
For COCCNC(=O)c1cc2sc3ccccc3c2s1 the results were aSyn 5UTR act -175*.
For Cc1ccc(-c2nc3ncccc3o2)cc1N the results were aSyn 5UTR act -106*.
For O=C(COc1ccc(Br)cc1CO)Nc1ccccc1 the results were aSyn 5UTR act -107*.
C=CCNC(=S)NNC(=O)COc1ccc2cc(Br)ccc2c1 was read as aSyn 5UTR act -157*.
Screening O=S(=O)(c1ccccc1)N1CCN(c2nc3ccccc3s2)CC1 returned aSyn 5UTR act -83*.
For Cc1ccc(Cn2nc(C)cc2C(=O)Nc2ccccc2Cl)cc1 the results were aSyn 5UTR act -151*.
`CC(C)/C(=N/Nc1ccccc1[N+](=O)[O-])c1ccccc1` gave aSyn 5UTR act -86*.
`COc1cc2ccccc2cc1C(=O)Nc1ccc(CN2CCOCC2)cc1` gave aSyn 5UTR act -112*.
`COc1ccccc1NC(=O)COc1ccc(C(F)(F)F)cc1[N+](=O)[O-]` gave aSyn 5UTR act -73*.
O=C(c1ccc(F)cc1)c1ccc(-c2ccc(F)cc2)nc1 was read as aSyn 5UTR act -141*.
For Cc1ccccc1/C=C1\CCCc2ccccc2C1=O the results were aSyn 5UTR act -241*.
Cc1cccc(NC(=O)CSc2nc(C)c(CC(=O)c3ccc(Br)cc3)c(C)c2C#N)c1C was read as aSyn 5UTR act 49.
Screening COc1ccccc1NC(=O)Nc1ccc2c(c1)nnn2C returned aSyn 5UTR act -96*.
`Clc1ccc(-c2cnc3ccccc3n2)cc1` gave aSyn 5UTR act -208*.
Screening CCCCCC(=O)Nc1nc2ccccc2[nH]1 returned aSyn 5UTR act -177*.
Screening Cc1cc(C)nc(SCC(=O)NC2=NN=C(c3ccc(Br)cc3)CS2)n1 returned aSyn 5UTR act -74*.
Screening Cc1ccc(-n2c([S-])c(C(=O)Nc3ccc(OC(F)F)cc3)[n+]3ccc(C(=O)NCCO)cc23)cc1C returned aSyn 5UTR act -72*.
For CN(C)c1ccc(Nc2nc(N)c3ccccc3n2)cc1 the results were aSyn 5UTR act 109.
O=c1cc(-c2ccccc2)[nH]c2cc(Cl)ccc12 was read as aSyn 5UTR act 104.
For Nc1ccccc1-c1nc2ccccc2s1 the results were aSyn 5UTR act -240*.
For Cc1ccc(NC(=S)N2CCCC2)cc1 the results were aSyn 5UTR act -64*.
For O=C(NCCOc1ccccc1)c1cc2ccccc2o1 the results were aSyn 5UTR act -81*.
Screening CCCc1cc(C(=O)NNC(=S)Nc2cccc(C)c2)cs1 returned aSyn 5UTR act -101*.
`CCOc1ccc(C2C(C(=O)c3ccc(C)o3)=C(O)C(=O)N2c2nc(C)c(C(=O)OC)s2)cc1` (stereo unspecified) gave aSyn 5UTR act -92*.
Screening CC(C)c1nc2oc3ccccc3c(=O)c2c(=O)n1-c1ccccc1 returned aSyn 5UTR act -325*.
For CCOC(=S)SCC(=O)Nc1nc(-c2ccc(Br)cc2)cs1 the results were aSyn 5UTR act 70.
For COc1ccc(N/C(C)=C/C(=O)c2ccccc2)cc1 the results were aSyn 5UTR act -151*.
For CCC(=O)NC(=S)Nc1ccc(NC(=S)NC(=O)c2ccccc2)cc1 the results were aSyn 5UTR act -104*.
O=[N+]([O-])c1ccc(Cc2nnc(-c3ccccc3Cl)o2)cc1 was read as aSyn 5UTR act -172*.
For CC(C)c1ccc(/C=C/C2=NNC(=O)CC2)cc1 the results were aSyn 5UTR act 87.
`CSCCNC(=O)c1ccc(C(C)(C)C)cc1` gave aSyn 5UTR act -84*.
Screening Clc1cccc2sc(N3CCCCC3)nc12 returned aSyn 5UTR act -109*.
`Cc1cccc(Nc2nnc(SCC(=O)Nc3ccccc3[N+](=O)[O-])s2)c1C` gave aSyn 5UTR act -90*.
Cc1ccc(-c2noc(/C=C/c3ccccc3)n2)cc1 was read as aSyn 5UTR act -202*.
Screening COc1cccc(NC(=O)c2ccc3c(c2)CCN3S(C)(=O)=O)c1 returned aSyn 5UTR act -118*.
`COc1ccccc1CCNC(=O)c1nc(-c2cccs2)no1` gave aSyn 5UTR act -93*.
`C(#CC1CCCC1)c1ccc2c(c1)COc1c3ccccc3nn1-2` gave aSyn 5UTR act -146*.
For Cc1nn2cc(-c3ccc(Cl)cc3)cnc2c1Cl the results were aSyn 5UTR act -144*.
COc1ccccc1-c1nnc(NC(=O)C2=COCCO2)o1 was read as aSyn 5UTR act -75*.

High-throughput results as filed in PubChem BioAssay.
